Assay outcomes as filed in PubChem BioAssay.
LANA DNA inh: inhibitors of KSHV LANA C-terminal domain DNA binding; MBP-C-LANA/FAM-LBS DNA binding, fluorescence polarization; inhibition, % at 9 µM; 0.078% of 340,000 active;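 active = highest replicate inhibition at or above 60% at 9 µM, even if other replicates fall short; inactive = all replicates below 60% inhibition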;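 also: 0% = neutral control wells and 100% = 4 µM acridine orange control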
Keap1 Nrf2 FP: disrupts human Keap1 binding to Nrf2 peptide; Q14145; Keap1 Kelch-Nrf2 peptide fluorescence polarization, 1536-well; inhibition, % at 9.4 µM; 0.15% of 340,000 active; in the data active = inhibition above about 12%;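 also: human Keap1 Kelch domain with fluorescein labeled Nrf2 9mer peptide probe; 0% = neutral control wells and 100% = peptide positive control; higher means more block of Keap1 binding to Nrf2 peptide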
Target sequence (Q14145 whole entry, looked up, the tested form may be a part): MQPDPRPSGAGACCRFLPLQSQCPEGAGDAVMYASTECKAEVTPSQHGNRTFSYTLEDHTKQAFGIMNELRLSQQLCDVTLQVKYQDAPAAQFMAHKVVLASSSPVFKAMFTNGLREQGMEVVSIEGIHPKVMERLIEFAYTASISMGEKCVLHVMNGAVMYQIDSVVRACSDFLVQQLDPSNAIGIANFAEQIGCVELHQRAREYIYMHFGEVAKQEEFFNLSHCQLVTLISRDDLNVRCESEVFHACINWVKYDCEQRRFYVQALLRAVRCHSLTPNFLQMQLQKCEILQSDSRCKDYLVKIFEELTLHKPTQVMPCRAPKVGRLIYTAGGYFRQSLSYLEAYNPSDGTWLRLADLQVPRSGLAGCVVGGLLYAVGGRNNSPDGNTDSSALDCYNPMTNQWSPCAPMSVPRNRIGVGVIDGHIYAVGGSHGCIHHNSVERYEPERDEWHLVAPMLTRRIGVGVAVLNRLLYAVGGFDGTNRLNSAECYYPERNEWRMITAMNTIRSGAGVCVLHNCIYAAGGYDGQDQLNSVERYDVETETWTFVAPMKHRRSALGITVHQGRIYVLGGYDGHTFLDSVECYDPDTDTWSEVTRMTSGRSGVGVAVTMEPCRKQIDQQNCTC
GLD-1 TGE inh: GLD-1-TGE RNA interaction inhibition (C. elegans) | inhibition, % at 5.96 µM | 0.44% of 320,000 active | AID 2280 | purified GLD-1 + fluorescein TGE RNA, fluorescence polarization;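 active = percent inhibition above a per-plate cutoff, the plate mean of test compounds plus 3 SD, cut at about 30% in these data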;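 also: 0% = DMSO wells with GLD-1 and probe and 100% = wells lacking GLD-1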
BCLXL inh: Bcl-xL (human) inhibition; inhibition, % at 10.9 µM; 0.7% of 320,000 active; GST-Bcl-xL / FITC-Bim BH3 peptide fluorescence polarization; Q07817;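 active = inhibition above the mean of all tested compounds plus 3 SD, cutoff set per campaign, cut at about 30% in these data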;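 also: 0% = DMSO wells and 100% = unlabeled Bim-BH3 peptide competitor; inhibitors lower millipolarization by displacing the labeled peptide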
eLon inh: inhibits E. coli Lon protease; inhibition, % at 7.94 µM; 0.42% of 360,000 active; purified E. coli Lon protease, fluorescence polarization; in the data active = inhibition above about 13%, passing the limit was not always enough;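 also: 0% = enzyme with probe and DMSO and 100% = no enzyme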
MCL1-BIM inh: inhibitors of human MCL1 binding to BIM-BH3 peptide. Q07820. GST-MCL1 / FITC-Bim-BH3 fluorescence polarization. 0.68% of 320,000 active. inhibition, % at 10.9 µM;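 active = inhibition above the mean inhibition of all tested compounds plus 3 SD, set per campaign, cut at about 40% in these data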;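 also: 0% = DMSO wells and 100% = unlabeled Bim-BH3 peptide control; higher means more loss of mP so more displacement of Bim peptide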
GLD1 RNA confirm: confirmation of C. elegans GLD-1 TGE RNA binding inhibitors; shares compounds with GLD-1 TGE inh; GLD-1/FL-TGE RNA fluorescence polarization, biochemical; inhibition, % at 5.96 µM; 10% of 550 active; AID 2459;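 active = average inhibition across triplicates above the hit cutoff set in the primary screen, cut at about 32% in these data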;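 also: 0% = GLD-1 with RNA probe and DMSO and 100% = wells lacking GLD-1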
Numbers without * were called inactive; · = not tested or not shown. This is a sample that favours compounds with a hit; in the whole collection about 1.3% have one here.

SMILES	LANA DNA inh	Keap1 Nrf2 FP	GLD-1 TGE inh	BCLXL inh	eLon inh	MCL1-BIM inh	GLD1 RNA confirm
COc1ccc(C)cc1C1=CC(=O)C[C@H](c2ccc(F)cc2)C1	2	3	34*	3	-9	4	-5
Cc1cc2cc(CNC(=O)C3CCCC3)ccc2n1C	1	-1	37*	29	6	27	6
N#CC1=C(N)C2=CCCC[C@H]2[C@H](c2ccccc2)C1(C#N)C#N	9	-5	40*	35*	4	42*	-3
O=C(COc1ccccc1Cl)Nc1ccc(N2CCN(C(=O)c3ccccc3)CC2)cc1	2	7	4	4	-7	2	·
O=C(O)C1Sc2[nH]c(=O)sc2C2c3cc(Br)ccc3OC(=O)C12 (stereo unspecified)	-2	2	54*	38*	-11	45*	-2
CCCCCN(C(=O)CCC(=O)OCC(=O)c1ccc(F)c(F)c1)c1c(N)n(CCCC)c(=O)[nH]c1=O	0	-1	1	4	4	1	·
COCCNc1ccc([N+](=O)[O-])cc1C(=O)Nc1cccc(C)n1	1	5	68*	5	-1	4	1
COCCNC(=O)C1CCCN(Cc2ccc(C)cc2)CC1 (stereo unspecified)	·	·	·	·	-3	·	·
Cc1ccc(C)c(NC(=S)NCc2ccc3[nH]c4c(c3c2)CCCC4)c1	-1	-3	59*	55*	0	15	-4
O=C(Nc1cccc2ccccc12)c1ccccc1Cl	-1	-1	51*	0	-7	0	1
Cc1sc2nc(C(C)(C)C)oc(=O)c2c1C	2	5	117*	4	-9	3	-2
COc1ccc(NC(=O)CN(C)C(=O)c2oc3ccccc3c2C)cc1	1	3	-2	-1	4	1	·
CC(=O)c1ccc(NC(=O)CCn2c(=S)oc3ccccc32)cc1	-1	0	43*	3	3	-4	11
CCOC(=O)C(=O)NCC(c1cccs1)S(=O)(=O)c1ccc(F)cc1 (stereo unspecified)	-3	0	1	-5	-17	-10	·
C=CCN1C=C2C(=O)C(C)(OC(=O)C3CCCC3)C(=O)C=C2C=C1c1ccsc1 (stereo unspecified)	2	-6	32*	31*	16	38	3
COc1ccc(CC(=O)Nc2cc(Cl)ccc2C(=O)O)cc1	1	-7	-3	5	2	1	·
COc1ccc(CCN2C(=S)N(C)C(=O)C2CC(=O)Nc2ccc(F)cc2)cc1 (stereo unspecified)	·	·	61*	5	-3	7	-2
CCN(Cc1ccncc1)C(=S)Nc1c(C)cccc1C	0	-3	37*	44*	3	47*	4
CC(=O)c1cc(-c2ccccc2)n(CC(=O)Nc2ccc(C)c(C)c2)c1C	-2	-1	5	5	7	2	·
Cc1ccccc1NC(=S)NCc1ccc2[nH]c3c(c2c1)CCCC3	1	1	7	6	-1	10	·
O=C(O)c1[nH]c2ccccc2c1C(c1ccccc1)c1c(C(=O)O)[nH]c2ccccc12	0	1	6	7	-6	11	·
O=C(c1ccco1)N1N=C(c2ccc3nccnc3c2)CC1c1ccccc1 (stereo unspecified)	-2	1	-9	5	-6	-4	·
O=S1(=O)CCN(C2CCCCCCC2)CC1	·	·	·	·	9	·	·
Cc1ccc(NC(=O)CN2C(=O)N/C(=C/c3ccc(C)o3)C2=O)cc1	-1	-8	38*	20	7	31	-70
CCN1CCc2c(C#N)c(N3CCOCC3)nc(NCc3ccccc3)c2C1	-2	5	·	·	-3	·	·
CCOc1ccc(NC(=O)CC2S/C(=N/N=C3CCCCCC3)NC2=O)cc1 (stereo unspecified)	0	2	39*	0	-14	2	1
Cc1cc(NC(=O)CS(=O)(=O)c2cn(Cc3cccc(Cl)c3)c3ccccc23)no1	·	·	·	·	-5	·	·
CCCCn1c(N)c(N(CCC(C)C)C(=O)CC2CCCCC2)c(=O)[nH]c1=O	0	-3	2	-7	-3	-20	·
COC(=O)/C(C#N)=C/c1c(N2CCN(c3cccc(Cl)c3)CC2)nc2c(C)cccn2c1=O	-3	1	8	19	5	19	·
